Inconclusive results are not listed. Entries that show only a call come without a potency. Activity calls are given as the source filed them. Calls come from the whole dose curve; as a rule, active = well fitted inhibition curve with a large enough effect; inconclusive = small, poorly fitted or top-dose-only effect; inactive = no such curve, though single readings can be large or run the other way.
assay: Acumen qHTS Assay for Inhibitors of the mTORC1 Signaling Pathway in WT MEF Cells: Hit Validation; settings: Acumen imaging; series mostly up to 37.3 µM; note: nearly all actives have a fitted effect of over 60% in size
Outline: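 Read-out is immunofluorescent phospho-rpS6 (Ser235/236) normalised to PI-stained cell number, reported as % active cells using a 7.5 nM rapamycin threshold. Cells: WT or Tsc2-/-, p53-/- MEFs, compound-exposed 24 h at 37C; PI count also tracks viability.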
Potency is the fitted concentration of half-maximal effect.

Which Potency does the source give for `Cc1ccccc1NC(=O)c1sc2nc3c(cc2c1N)CCCC3` here?
Its Potency is “inactive”.

Which Potency does the source give for `COc1cccc(-c2cc(C(=O)Nc3cnn(Cc4ccc(Cl)cc4Cl)c3)no2)c1` here?
Its Potency is “inactive”.

Which Potency does the source give for `CC[C@H](CO)Nc1nc(NCc2ccccc2)c2ncn(C(C)C)c2n1` here?
The Potency was “inactive”.

With `COc1ccc(OCC(O)Cn2c(=N)n(CCN3CCCCC3)c3ccccc32)cc1` (stereo unspecified) as the compound, how does the Potency read?
Its Potency is “inactive”.

Which Potency does the source give for `Cc1nnc(C(=O)NC(C)(C)c2nc(C(=O)NCc3ccc(F)cc3)c(O)c(=O)n2C)o1` here?
The Potency was “inactive”.

For `CC(C)CS(=O)(=O)c1oc(-c2ccc(F)cc2)nc1S(=O)(=O)c1ccccc1`, which Potency is on record?
The Potency was 0.585 µM (active).

For `CCOc1ccccc1NC(=O)CN1C(=O)C(=O)c2ccccc21`, which Potency is on record?
Its Potency is “inactive”.

Which Potency does the source give for `CC(C)(C)c1ccc(C(=O)Nc2nnc3n2CCS3)cc1` here?
The Potency was 8.26 µM (active).

With `COc1ccc(OC)c(NC(=O)c2nc(S(=O)(=O)Cc3ccc(F)cc3)ncc2Cl)c1` as the compound, how does the Potency read?
The Potency was 3.29 µM (active).

For `C#CC(C)(CC)NC(=O)Cn1nnc(-c2ccc(OCc3c(F)cccc3Cl)cc2)n1` (stereo unspecified), which Potency is on record?
Its Potency is “inactive”.

Which Potency does the source give for `CCc1ccc(-n2c(=O)c3c4c(sc3n(CC(=O)c3ccc(F)cc3)c2=O)CCC4)cc1` here?
The Potency was 18.5 µM (active).

Which Potency does the source give for `CCOC(=O)c1c(NC(=O)c2nc(S(C)(=O)=O)ncc2Cl)sc(C(C)=O)c1C` here?
The Potency was 2.07 µM (active).

Which Potency does the source give for `O=C(NCCN1CCN(c2cccc(Cl)c2)CC1)Nc1ccccc1C(F)(F)F` here?
Its Potency is “inactive”.

Which Potency does the source give for `Cc1cccc(CSCCNC(=O)CN(c2ccccc2)S(=O)(=O)N(C)C)c1` here?
The Potency was “inactive”.

For `CC(=O)N1CCCc2cc(S(=O)(=O)N(Cc3ccccc3)C(C)C)ccc21`, which Potency is on record?
The Potency was “inactive”.

With `Cc1ccc(CNS(=O)(=O)c2cc(C(=O)Nc3cccc(C(F)(F)F)c3)ccc2F)cc1` as the compound, how does the Potency read?
Its Potency is “inactive”.
